# Screening data from PubChem.
# An excerpt weighted towards active compounds, which were near 3.5% of everything screened.
# GPR151 activ: activators of human GPR151, primary screen, cell-based, PathHunter beta-arrestin, luminescence; PathHunter beta-arrestin GPR151 cells; activation, % at 11.2 µM; hit rate 1% among 650,000; AID 1508602, 2020; in the data active = activation above about 4.9%;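 also: 0% = median of compound wells and 100% = cells with positive control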
# Target sequence (Q8TDV0 whole entry, looked up): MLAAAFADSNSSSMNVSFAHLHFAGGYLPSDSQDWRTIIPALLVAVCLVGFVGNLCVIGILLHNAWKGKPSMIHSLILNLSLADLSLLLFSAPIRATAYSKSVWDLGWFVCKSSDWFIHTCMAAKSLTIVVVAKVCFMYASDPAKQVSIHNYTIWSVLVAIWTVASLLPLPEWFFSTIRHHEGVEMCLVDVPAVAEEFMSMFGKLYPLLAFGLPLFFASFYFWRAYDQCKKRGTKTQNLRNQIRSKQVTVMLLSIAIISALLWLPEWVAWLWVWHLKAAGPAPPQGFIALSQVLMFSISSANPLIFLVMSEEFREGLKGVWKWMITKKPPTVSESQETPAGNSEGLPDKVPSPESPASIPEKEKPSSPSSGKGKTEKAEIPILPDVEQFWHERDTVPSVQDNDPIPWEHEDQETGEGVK
# FBW7 activator: FBW7 E3 ligase activators, primary screen, biochemical, AlphaScreen, human; F-box/WD repeat-containing protein 7 (Homo sapiens), Q969H0; AlphaScreen FBW7–phospho-cyclin E peptide binding, activator screen; normalized activity (activation), % at 26.1 µM; hit rate 0.13% among 650,000; AID 1259310, 2017; in the data active = normalized activity above about 1.9%;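 also: purified mutant Fbw7 with reduced substrate affinity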
# TEAD-YAP inh: TEAD-YAP interaction inhibition, primary screen, TEAD-YAP interaction inhibitor project, luminescence, HEK-TIYL cells | inhibition, % at 9.12 µM | hit rate 1.4% among 640,000 | TEAD-Gal4/YAP UAS-luciferase luminescence; in the data active = inhibition above about 32%;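 also: 0% = median of test compound wells and 100% = reference inhibitor wells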
# MITF inh: MITF inhibitors, primary screen, biochemical, AlphaScreen, human | Microphthalmia-associated transcription factor (Homo sapiens), O75030 | AlphaScreen MITF homodimerization, bead proximity signal | inhibition, % at 2.6 µM | hit rate 0.91% among 650,000 | AID 1259374, 2018; in the data active = inhibition above about 50%;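 also: 0% = vehicle wells with protein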
# * = called active by the depositor; x = no result given; ! = a repeat was not active.
SMILES,GPR151 activ,FBW7 activator,TEAD-YAP inh,MITF inh
CCc1ccc(CN2CCN(C(=O)c3ccccc3)CC2)cc1,0,0,-10,24
CC(C)(C)SCCNC1=C(Cl)C(=O)c2ccccc2C1=O,-2,0,-18,29
Cc1ccc2c(C)nc(Nc3nc(C)c(C)c(=O)[nH]3)nc2c1,-1,0,44*,28
Cc1ccc(C(=O)Nc2ccc(S(=O)(=O)NCc3ccccc3)cc2)cc1,-1,0,32*,-15
CCCCN1C(=O)C(=O)c2cc(Br)ccc21,2,0,41*,4
CCOC(=O)C(NC(=O)c1ccccc1F)(Nc1nc2ccccc2nc1C(F)(F)F)C(F)(F)F (configuration not stated),-1,0,13,5
c1ccc(Nc2nc(Nc3ccccc3)nc(Oc3ccccc3)n2)cc1,0,0,7,12
COc1cc(/C=C/C(=O)N2CCC=CC2=O)cc(OC)c1OC,-2,0,78*,-9
CCOC(=O)c1[nH]c(C)c(CNc2cccc(F)c2)c1C,1,0,3,-12
COc1cc(Nc2nc(C)cc(Nc3ccccc3)n2)cc(OC)c1OC,3,0,46*,5
CCOC(=O)COc1ccccc1/C=N/Nc1nnc(C)c(=O)[nH]1,0,0,2,-2
COC(=O)C1=C(C)Nc2ncnn2C1c1ccc(OC)c(Br)c1 (configuration not stated),1,0,32*,2
O=C(O)c1ccc2c(c1)C(=O)N(Nc1ccccc1[N+](=O)[O-])C2=O,-2,0,48*,24
Cc1[nH]c2ccc(F)cc2c1CCNC(=O)c1cccc([N+](=O)[O-])c1,0,0,-2,3
O=C(CCl)Nc1ccc(Cl)c([N+](=O)[O-])c1,0,0,74*,-6
COC(=O)c1cccc(NC(=O)COc2ccccc2Cl)c1,0,0,31,7
O=C(Nc1cc(Cl)ccc1O)c1ccc(Cl)c(C(=O)c2ccc(Cl)cc2)c1,-1,0,33*,16
COc1ccc(CCNc2nc(NCCCN3CCCC3=O)nc3c2ncn3CCN2CCCC2=O)cc1,0,0,9,2
O=C1c2c(O)ccc(O)c2C(=O)c2c(NCCNCCO)ccc(NCCNCCO)c21,-2,-1,55*,52*!
Nc1ncnc(N2CCCC2)c1[N+](=O)[O-],3,0,33*,5
O=C1c2ccc([N+](=O)[O-])cc2C(=O)N1c1ccc(I)cc1,-1,2.2*,4,7
O=C(O)CNc1cc(N2CCCCCC2)c2noc3c2c1C(=O)c1ccccc1-3,-5,-1,77*,61*
Cc1ccc(NC(=O)CCOc2ccccc2)cc1Cl,0,2.4*,-23,10
Cc1ccc(S(=O)(=O)N2CCN3C(=O)[C@H]([C@@H](C)O)NC(=O)[C@H]3C2)cc1,-1,1,-2,6
O=C(/C=C/c1cc(Cl)cc2c1OCOC2)c1cc(F)ccc1O,0,0,2,-6
SMILES,GPR151 activ,FBW7 activator,TEAD-YAP inh,MITF inh
O=C1NN(c2ccc(I)cc2)C(=O)/C1=C\c1ccccc1O,-1,0,0,54*
COc1cc(NC(C)C(=O)N2CCCCC2)cc(OC)c1 (configuration not stated),0,0,-3,-2
O=C(O)CCN(Cc1ccc(Cl)cc1)S(=O)(=O)c1ccc(Br)cc1,1,2.1*,-2,14
O=C(Nc1nnc(SCc2cccc(C(F)(F)F)c2)s1)C1CC1,2,0,1,9
O=C(CCC1(Cc2ccco2)CCC(=O)N1)NCc1cnn(-c2ccccc2)n1 (configuration not stated),0,0,1,-2
CCOc1ccc(NC(=O)c2oc3ccccc3c2NC(=O)c2ccco2)cc1,0,2.6*,5,1
O=C(Nc1nc2c(s1)CCc1ccccc1-2)c1ccco1,0,0,-25,-25
CCOc1ccc(NC(=O)c2ccc(F)c(S(=O)(=O)N3CCCc4ccccc43)c2)cc1,0,1,43*,15
COc1ccc(S(=O)(=O)Oc2c(OC)cc(C=O)cc2OC)cc1,0,0,39*,-1
O=c1cc(O)cc(/C=C/c2ccc(O)c(O)c2)o1,1,0,-5,86*
CC(C)c1ccc2oc(-c3ccc(Cl)c(NC(=O)COc4ccc(Cl)cc4)c3)nc2c1,0,0,-6,-7
CC12CN(CO)CC(C)(CN(Cc3ccccc3)C1)C2=O,1,2.6*,8,7
Cc1cc(C)n(-c2nc(-c3ccc(Br)cc3)cs2)n1,0,0,-11,-8
O=C1c2cccc3cccc(c23)C(=O)N1CCN1CCCCC1,0,0,68*,7
COc1ccc(Nc2c(-c3ccccc3)c(=O)c2=O)cc1Cl,1,0,55*,99*
C(=N\n1cnnc1)/c1cccc(OCc2cccc3ccccc23)c1,-1,0,50*,17
CCn1c(Sc2ccc([N+](=O)[O-])cc2C=O)nnc1-c1ccco1,0,0,51*,-5
COc1ccc(CCNC(=O)CSc2nc3ccccc3c(=O)n2CCc2ccc(OC)c(OC)c2)cc1OC,0,0,6,-4
CN(C)CCOC(=O)c1ccccc1C(=O)O,-1,0,3,7
Cc1ccc2oc(-c3ccc(N4CCC(C)CC4)c([N+](=O)[O-])c3)nc2c1,-2,0,93*,14
O=C(CSc1nc2[nH]ncc2c(=O)n1-c1cccc(C(F)(F)F)c1)Nc1ccc(Cl)cc1,0,1,17,-1
CN(C)S(=O)(=O)c1ccc(/C(O)=C2/C(=O)C(=O)N(CCN3CCOCC3)C2c2ccc(Cl)cc2)cc1 (configuration not stated),-1,0,8,2
Nc1ncc2c(n1)CCCC2=O,2,0,8,-6
COc1ccc(C(=O)Nn2c(SCc3cccc([N+](=O)[O-])c3)nc3ccccc3c2=O)cc1,0,0,72*,1
COc1ccc(CCNc2cc(-c3ccccc3)nc(N)n2)cc1,0,0,42*,3
SMILES,GPR151 activ,FBW7 activator,TEAD-YAP inh,MITF inh
CC1CCc2c(oc3ccc(NS(=O)(=O)c4ccc(C(C)(C)C)cc4)cc23)C1 (configuration not stated),0,0,-2,3
CCCCOc1cccc(C(=O)NC(=S)Nc2ccc(S(N)(=O)=O)cc2)c1,0,1,-21,15
COc1cccc(CN2CCN(Cc3ccccc3Br)CC2)c1OC,-2,0,-21,35
CC(C)n1cnc2c(Nc3ccc4c(c3)OCO4)nc(Nc3ccccc3)nc21,0,0,5,12
CCOC(=O)C(C)Oc1ccc2cc(-c3ccccc3)c(=O)oc2c1 (configuration not stated),-4,2.3*,18,-4
CCOc1ccc(Br)cc1C(=O)N/N=C/c1ccc2c(c1)OCO2,-1,0,33*,7
